Test [1] deals with Tyrosine-protein kinase ABL1 (Homo sapiens), P00519 [T315I]. Particulars: at 1 µM.
Test [2] relates to Tyrosine-protein kinase ABL1 (Homo sapiens), P00519 [Y253F]. The settings on record: at 0.1 µM.
For test [3] the test system is unchanged. The settings on record: at 1 µM.
The target of test [4] is Tyrosine-protein kinase ABL1 (Homo sapiens) (UniProt P00519). The settings on record: at 0.1 µM.
For test [5] the target is unchanged. The settings on record: at 1 µM.
The target of test [6] is ALK tyrosine kinase receptor (Homo sapiens) (UniProt Q9UM73). The settings on record: at 0.1 µM.
Test [7] has the same target. Particulars: at 1 µM.
In test [8] the target is Tyrosine-protein kinase ABL2 (Homo sapiens) (UniProt P42684). Particulars: at 0.1 µM.
Test [9] shares this target. The settings on record: at 1 µM.
Test [10] addresses Tyrosine-protein kinase receptor UFO (Homo sapiens) (UniProt P30530). The settings on record: at 0.1 µM.
For test [11] the target is unchanged. Particulars: at 1 µM.
Test [12] addresses Tyrosine-protein kinase Blk (Homo sapiens) (UniProt P51451). Particulars: at 0.1 µM.
Test [13] has the same target. The settings on record: at 1 µM.
Test [14] addresses T1, Cytoplasmic tyrosine-protein kinase BMX (Homo sapiens) (UniProt P51813).
T1 sequence (whole entry): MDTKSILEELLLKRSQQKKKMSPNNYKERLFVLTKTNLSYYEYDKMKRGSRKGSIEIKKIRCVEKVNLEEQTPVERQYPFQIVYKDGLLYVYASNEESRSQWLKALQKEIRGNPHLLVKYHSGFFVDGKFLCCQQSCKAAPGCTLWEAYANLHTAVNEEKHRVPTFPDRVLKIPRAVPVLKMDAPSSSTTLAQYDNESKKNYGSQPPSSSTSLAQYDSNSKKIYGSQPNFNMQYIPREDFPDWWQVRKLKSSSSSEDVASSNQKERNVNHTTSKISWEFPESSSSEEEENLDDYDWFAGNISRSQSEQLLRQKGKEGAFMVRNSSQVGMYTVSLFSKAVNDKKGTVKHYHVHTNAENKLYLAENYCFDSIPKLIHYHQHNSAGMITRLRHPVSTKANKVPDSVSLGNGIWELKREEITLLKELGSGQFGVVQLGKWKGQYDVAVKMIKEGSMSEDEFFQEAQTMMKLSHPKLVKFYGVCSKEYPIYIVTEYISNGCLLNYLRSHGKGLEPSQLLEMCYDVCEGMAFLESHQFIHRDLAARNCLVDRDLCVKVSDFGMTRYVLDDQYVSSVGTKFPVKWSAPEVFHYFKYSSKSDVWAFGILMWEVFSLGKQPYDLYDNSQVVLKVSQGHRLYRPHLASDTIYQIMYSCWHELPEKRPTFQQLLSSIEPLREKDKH
The settings on record: at 0.1 µM.

Test [15] has as its target T1, Cytoplasmic tyrosine-protein kinase BMX (Homo sapiens). The settings on record: at 1 µM.
The target in test [16] is Protein-tyrosine kinase 6 (Homo sapiens) (UniProt Q13882). The settings on record: at 0.1 µM.
Test [17] shares this target. The settings on record: at 1 µM.
The target in test [18] is Tyrosine-protein kinase BTK (Homo sapiens) (UniProt Q06187). Particulars: at 0.1 µM.
Test [19] shares this target. The settings on record: at 1 µM.
In test [20] the target is Tyrosine-protein kinase CSK (Homo sapiens) (UniProt P41240). The settings on record: at 0.1 µM.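 Note: value given is the averaged percent inhibition of CSK kinase activity, from the GSK PKIS kinase inhibitor set screening panel.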
Sequence of Tyrosine-protein kinase CSK (Homo sapiens) (P41240 2-450 limits assumed): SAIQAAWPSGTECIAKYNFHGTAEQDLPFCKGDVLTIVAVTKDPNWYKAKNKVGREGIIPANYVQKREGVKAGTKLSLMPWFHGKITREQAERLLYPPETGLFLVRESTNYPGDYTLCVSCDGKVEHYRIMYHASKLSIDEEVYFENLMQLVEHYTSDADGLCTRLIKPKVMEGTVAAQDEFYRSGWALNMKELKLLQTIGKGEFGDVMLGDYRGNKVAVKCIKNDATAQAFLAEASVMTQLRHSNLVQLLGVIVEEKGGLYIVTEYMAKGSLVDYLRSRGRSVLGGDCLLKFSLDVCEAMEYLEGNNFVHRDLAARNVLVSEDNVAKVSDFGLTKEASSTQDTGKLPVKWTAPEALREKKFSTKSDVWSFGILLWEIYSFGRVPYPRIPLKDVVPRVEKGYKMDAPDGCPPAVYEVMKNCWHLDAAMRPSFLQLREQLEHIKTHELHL

Sequence of Protein-tyrosine kinase 6 (Homo sapiens) (Q13882 whole entry, looked up): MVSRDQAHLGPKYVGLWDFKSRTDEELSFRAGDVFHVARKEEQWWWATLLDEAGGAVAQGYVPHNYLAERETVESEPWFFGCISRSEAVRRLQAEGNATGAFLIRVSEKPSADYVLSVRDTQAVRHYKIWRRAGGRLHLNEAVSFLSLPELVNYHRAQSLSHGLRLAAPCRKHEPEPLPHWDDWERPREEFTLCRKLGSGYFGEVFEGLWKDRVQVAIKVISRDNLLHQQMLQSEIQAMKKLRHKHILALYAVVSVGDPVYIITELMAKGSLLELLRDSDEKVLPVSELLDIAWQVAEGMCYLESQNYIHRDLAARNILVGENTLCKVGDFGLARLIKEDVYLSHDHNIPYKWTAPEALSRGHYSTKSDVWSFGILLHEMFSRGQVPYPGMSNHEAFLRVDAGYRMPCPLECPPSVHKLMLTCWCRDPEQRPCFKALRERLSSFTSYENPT
Sequence of Tyrosine-protein kinase receptor UFO (Homo sapiens) (P30530 whole entry): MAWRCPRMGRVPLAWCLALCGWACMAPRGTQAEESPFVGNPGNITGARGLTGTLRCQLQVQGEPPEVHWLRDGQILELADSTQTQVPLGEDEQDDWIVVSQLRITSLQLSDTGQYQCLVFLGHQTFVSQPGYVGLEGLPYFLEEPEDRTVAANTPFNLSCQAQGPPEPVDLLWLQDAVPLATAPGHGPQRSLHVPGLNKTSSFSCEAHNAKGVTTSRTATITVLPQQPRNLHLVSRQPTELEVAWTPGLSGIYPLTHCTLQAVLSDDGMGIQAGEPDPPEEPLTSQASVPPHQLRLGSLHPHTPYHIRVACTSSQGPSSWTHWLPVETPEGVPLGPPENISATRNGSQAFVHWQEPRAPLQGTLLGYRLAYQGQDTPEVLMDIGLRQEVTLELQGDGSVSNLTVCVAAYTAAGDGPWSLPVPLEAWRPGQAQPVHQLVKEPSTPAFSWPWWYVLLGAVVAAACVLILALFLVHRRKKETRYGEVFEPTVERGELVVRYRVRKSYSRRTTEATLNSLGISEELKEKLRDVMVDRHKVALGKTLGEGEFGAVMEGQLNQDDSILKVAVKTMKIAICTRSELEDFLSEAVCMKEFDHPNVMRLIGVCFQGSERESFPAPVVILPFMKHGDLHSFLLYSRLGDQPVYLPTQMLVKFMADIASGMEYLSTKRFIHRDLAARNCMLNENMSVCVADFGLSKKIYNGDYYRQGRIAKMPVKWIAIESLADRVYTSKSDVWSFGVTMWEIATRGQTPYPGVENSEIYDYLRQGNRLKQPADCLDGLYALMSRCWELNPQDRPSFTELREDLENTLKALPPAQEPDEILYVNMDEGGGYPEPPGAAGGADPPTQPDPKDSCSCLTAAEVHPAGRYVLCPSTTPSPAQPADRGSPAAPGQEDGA
Sequence of Tyrosine-protein kinase Blk (Homo sapiens) (P51451 2-505 limits assumed): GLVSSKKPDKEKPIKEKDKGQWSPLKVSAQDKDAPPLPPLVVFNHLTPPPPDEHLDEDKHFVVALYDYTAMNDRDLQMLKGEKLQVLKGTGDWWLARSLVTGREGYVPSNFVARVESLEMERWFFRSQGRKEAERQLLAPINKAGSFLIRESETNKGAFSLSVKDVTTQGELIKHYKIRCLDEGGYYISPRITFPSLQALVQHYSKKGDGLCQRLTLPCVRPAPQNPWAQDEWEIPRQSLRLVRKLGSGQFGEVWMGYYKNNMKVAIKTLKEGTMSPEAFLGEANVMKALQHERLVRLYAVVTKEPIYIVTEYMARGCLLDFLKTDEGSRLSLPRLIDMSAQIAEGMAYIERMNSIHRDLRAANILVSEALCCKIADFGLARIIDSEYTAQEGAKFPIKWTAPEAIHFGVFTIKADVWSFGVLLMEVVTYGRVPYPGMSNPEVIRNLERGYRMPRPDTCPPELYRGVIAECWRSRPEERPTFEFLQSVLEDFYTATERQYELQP
Sequence of ALK tyrosine kinase receptor (Homo sapiens) (Q9UM73 19-1620 limits assumed): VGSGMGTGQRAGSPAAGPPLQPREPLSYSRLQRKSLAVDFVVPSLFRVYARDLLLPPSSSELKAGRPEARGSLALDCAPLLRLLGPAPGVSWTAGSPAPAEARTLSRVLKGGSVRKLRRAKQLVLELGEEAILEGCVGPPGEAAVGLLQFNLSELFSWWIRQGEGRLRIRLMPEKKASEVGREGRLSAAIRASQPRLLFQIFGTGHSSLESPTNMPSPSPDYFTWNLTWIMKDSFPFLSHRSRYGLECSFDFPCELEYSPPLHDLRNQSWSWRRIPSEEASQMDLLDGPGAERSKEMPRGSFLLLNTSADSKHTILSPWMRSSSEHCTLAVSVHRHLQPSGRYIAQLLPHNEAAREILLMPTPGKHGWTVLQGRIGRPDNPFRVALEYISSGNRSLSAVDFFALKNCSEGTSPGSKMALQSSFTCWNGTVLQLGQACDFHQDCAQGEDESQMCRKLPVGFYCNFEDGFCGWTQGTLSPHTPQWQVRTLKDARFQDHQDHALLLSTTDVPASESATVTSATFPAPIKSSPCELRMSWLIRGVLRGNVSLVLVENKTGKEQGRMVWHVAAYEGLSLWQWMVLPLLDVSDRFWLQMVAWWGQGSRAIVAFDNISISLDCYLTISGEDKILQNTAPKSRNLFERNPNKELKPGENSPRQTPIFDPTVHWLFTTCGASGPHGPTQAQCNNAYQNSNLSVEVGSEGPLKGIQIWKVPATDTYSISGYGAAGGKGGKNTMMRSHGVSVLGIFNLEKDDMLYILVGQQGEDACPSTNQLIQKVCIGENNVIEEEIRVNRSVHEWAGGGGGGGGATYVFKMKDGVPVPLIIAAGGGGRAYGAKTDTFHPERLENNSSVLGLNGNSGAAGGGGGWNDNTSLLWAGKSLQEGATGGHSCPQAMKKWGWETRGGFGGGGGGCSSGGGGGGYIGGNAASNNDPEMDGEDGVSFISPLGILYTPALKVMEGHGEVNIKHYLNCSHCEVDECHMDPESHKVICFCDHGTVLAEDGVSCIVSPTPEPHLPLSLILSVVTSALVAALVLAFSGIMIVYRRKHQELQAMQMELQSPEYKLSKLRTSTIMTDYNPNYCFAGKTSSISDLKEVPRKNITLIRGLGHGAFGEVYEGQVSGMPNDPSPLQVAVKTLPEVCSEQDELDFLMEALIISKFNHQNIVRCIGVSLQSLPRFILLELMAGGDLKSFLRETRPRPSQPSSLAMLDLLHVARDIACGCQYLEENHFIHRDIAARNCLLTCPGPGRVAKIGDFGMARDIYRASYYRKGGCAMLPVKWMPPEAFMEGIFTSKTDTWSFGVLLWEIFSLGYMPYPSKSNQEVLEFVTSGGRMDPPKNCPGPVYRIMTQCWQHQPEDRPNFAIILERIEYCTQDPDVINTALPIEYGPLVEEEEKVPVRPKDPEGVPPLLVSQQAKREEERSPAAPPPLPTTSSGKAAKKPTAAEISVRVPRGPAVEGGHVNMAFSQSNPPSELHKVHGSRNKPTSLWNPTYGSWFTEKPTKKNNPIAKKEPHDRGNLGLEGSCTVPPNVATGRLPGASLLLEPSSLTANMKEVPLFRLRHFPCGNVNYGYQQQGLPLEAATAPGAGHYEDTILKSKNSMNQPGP
Sequence of Tyrosine-protein kinase BTK (Homo sapiens) (Q06187 whole entry): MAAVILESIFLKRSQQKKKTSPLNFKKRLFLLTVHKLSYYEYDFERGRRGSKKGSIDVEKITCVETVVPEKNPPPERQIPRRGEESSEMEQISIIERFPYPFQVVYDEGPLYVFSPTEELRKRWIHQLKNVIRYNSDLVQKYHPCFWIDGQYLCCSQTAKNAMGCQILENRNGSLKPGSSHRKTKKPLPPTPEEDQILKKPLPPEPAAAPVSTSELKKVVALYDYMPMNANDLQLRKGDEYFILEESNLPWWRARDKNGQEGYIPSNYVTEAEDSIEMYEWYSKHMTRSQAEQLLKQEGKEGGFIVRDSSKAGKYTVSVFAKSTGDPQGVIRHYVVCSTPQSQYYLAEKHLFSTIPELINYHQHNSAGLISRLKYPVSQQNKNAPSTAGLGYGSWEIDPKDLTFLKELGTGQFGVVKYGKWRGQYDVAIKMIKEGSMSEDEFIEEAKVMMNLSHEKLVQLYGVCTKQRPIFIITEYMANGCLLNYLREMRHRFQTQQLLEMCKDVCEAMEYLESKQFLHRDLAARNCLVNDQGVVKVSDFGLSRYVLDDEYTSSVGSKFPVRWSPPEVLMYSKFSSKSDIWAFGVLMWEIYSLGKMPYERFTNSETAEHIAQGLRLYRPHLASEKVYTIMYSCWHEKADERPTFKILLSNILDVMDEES

On to `O=C(Nc1n[nH]c2cc(-c3ccccc3)ccc12)C1CC1`, for which the inhibition is 82.8% in [1]; 22.3% in test [2]; 68% in [3]; 13.5% in test [4]; 63.8% in test [5]; 3.37% in test [6]. Moreover, the inhibition in test [7] was 4.86%; in test [8] it was 6.15%; in test [9], 31.2%; in test [10], -8.55%; in [11], -6.73%; in [12], 1.88%. Besides, the inhibition in test [13] came out at 6.79%; in test [14] it was 4.11%; in test [15], 4.88%; in [16], 2.71%; in test [17], 6.62%; in [18], 1.13%. Also, the inhibition was 2.12% in [19] and 2.97% in [20].

In the case of `COc1cc(C)c(N(C)C(=O)CN(C)C)cc1Nc1nc(Nc2cccc(F)c2C(N)=O)c2cc[nH]c2n1`, the inhibition in test [1] was -0.05%; in test [2] it was 2.02%; in [3], 1.33%; in [4] it was 0.32%; in [5], 0.22%; in test [6] it was 22.4%. Also, the inhibition in test [7] is 69.9%; in [8] it was -2.32%; in [9] it was -3.83%; in test [10] it was -0.45%; in [11], 3.71%; in test [12], -3.28%. The inhibition in [13] was -1.84%; in [14] it was -1.82%; in [15], 2.46%; in test [16], 0.54%; in test [17], 1.53%; in test [18], -1.73%. Besides, the values for the inhibition in test [19] and in test [20] were -2.02% and 1.1%, respectively.

`COc1cc(Nc2ncc(-c3ccccc3)o2)cc(OC)c1OC`: the inhibition in test [1] is 22.3%; in [2] it was 16.7%; in test [3] it was 69.2%; in test [4], 7.54%; in test [5] it was 52.3%; in test [6] it was -2.74%. Further, the inhibition in test [7] is -0.68%; in [8], 9.54%; in test [9] it was 52.1%; in test [10] it was -0.73%; in [11], -1.68%; in [12], 4.17%. Also, the inhibition in test [13] was 41.1%; in [14], 2.78%; in test [15], 8.49%; in test [16] it was 0.16%; in test [17], 4.16%; in [18], -0.88%. The inhibition in test [19] was 0.25%; in [20], -1.07%.

For the compound `N#Cc1ccc(Oc2nccc(-c3c(-c4ccc(F)cc4)ncn3C3CCNCC3)n2)cc1`, the inhibition in test [1] was 5.17%; in test [2] it was 2.11%; in test [3], 5.93%; in test [4], 3.72%; in test [5] it was 5.42%; in test [6], 3.58%. Further, the inhibition in test [7] was 5.33%; in test [8], 1.9%; in test [9], 6.94%; in test [10], -5.46%; in test [11], -3.22%; in test [12], 2.21%. Also, the inhibition is 3.73% in test [13]; 3.25% in [14]; 4.26% in [15]; 4.1% in test [16]; 4.81% in test [17]; -1.09% in test [18]. Also, the inhibition in [19] was determined as 0.54%; in [20] it was 0.79%.

In the case of `Cc1ccc(C(=O)NC(C)C)cc1-c1ccc(C(=O)NCC2CC2)cc1`, the inhibition in test [1] is 0.58%; in test [2] it was -2.81%; in test [3] it was -0.96%; in test [4], 0.14%; in test [5], 1.26%; in [6], -4.4%. For the same compound, the inhibition is -3.45% in [7]; -2.09% in test [8]; -0.41% in test [9]; 2.35% in [10]; 4.77% in test [11]; -1.25% in test [12]. The inhibition is -1.6% in test [13]; -4.33% in test [14]; -4.09% in test [15]; -3.3% in test [16]; -4.09% in test [17]; -0.46% in [18]. For the same compound, the values for the inhibition in test [19] and in [20] were -1.32% and -7.18%, respectively.

As to `c1ccc(-c2n[nH]cc2-c2ccnc(-c3ccc(OCCN4CCOCC4)cc3)c2)nc1`, the inhibition was 1.83% in test [1]; 13.5% in test [2]; 57.1% in [3]; 18.2% in test [4]; 70% in [5]; -2.58% in test [6]. The inhibition in [7] amounted to 3.94%; in [8], 5.43%; in [9] it was 34.1%; in test [10], 8.29%; in test [11], 10.8%; in [12], 1.62%. Besides, the inhibition in test [13] was 1.61%; in [14], 2.19%; in [15] it was 0.44%; in test [16] it was -5.63%; in test [17], -2.62%; in [18], 0.21%. The inhibition in test [19] is 6.66%; in [20] it was -3.84%.

Take `FC(F)(F)c1cccc(Nc2nccc(-c3cnn4nc(-c5ccccc5)ccc34)n2)c1`: the inhibition in test [1] is 1.88%; in [2], -1.1%; in test [3] it was 3.96%; in test [4], -0.03%; in test [5], 5.59%; in test [6], 1.89%. Besides, the inhibition in test [7] is 1.6%; in [8], 3.3%; in test [9], 3.79%; in test [10], -3.39%; in [11], -4.33%; in test [12], 0.07%. For the same compound, the inhibition is -0.26% in [13]; 1.76% in [14]; 0.63% in [15]; -1.81% in test [16]; 2.26% in test [17]; 0.03% in [18]. Further, the inhibition in [19] is -0.49%; in test [20], 4.19%.

The record behind these values is ChEMBL document CHEMBL1961873, “Compounds: GSK PKIS; Assays: Nanosyn kinase panel” (2012).
